Shown are actives, neighbours in structure and some others; about 7.3% of the full set was active somewhere.
uPA generation = inhibitors of cell surface uPA generation; cell surface uPA generation assay, qHTS; Potency, µM (highest dose often 38.3 µM), without a hit: at the top dose activity change, negative = inhibition, most hits filed as inhibitors; actives 0.31% (n = 330,000); active = well fitted inhibition curve with a large enough effect; inconclusive = small, poorly fitted or top-dose-only effect; inactive = no such curve, though single readings can be large or run the other way; tested in mouse RAW 264.7 cells; also: % is scaled to controls: 0 for no effect and ±100 for the full control effect; nearly all actives have a fitted effect of over 55% in size
FLuc counter = inhibits or activates purified firefly luciferase, miR-21 counter-screen | P08659 | actives 6.9% (n = 360,000) | purified FLuc, Km substrates, luminescence inhibition | Potency, µM (highest dose often 57.5 µM), inactives show at the highest dose activity change, negative = inhibition, most hits filed as inhibitors;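 also: plate controls were vehicle for no effect and reference inhibitor for full effect; nearly all actives have a fitted effect of over 55% in size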
Target sequence (P08659 whole entry, looked up): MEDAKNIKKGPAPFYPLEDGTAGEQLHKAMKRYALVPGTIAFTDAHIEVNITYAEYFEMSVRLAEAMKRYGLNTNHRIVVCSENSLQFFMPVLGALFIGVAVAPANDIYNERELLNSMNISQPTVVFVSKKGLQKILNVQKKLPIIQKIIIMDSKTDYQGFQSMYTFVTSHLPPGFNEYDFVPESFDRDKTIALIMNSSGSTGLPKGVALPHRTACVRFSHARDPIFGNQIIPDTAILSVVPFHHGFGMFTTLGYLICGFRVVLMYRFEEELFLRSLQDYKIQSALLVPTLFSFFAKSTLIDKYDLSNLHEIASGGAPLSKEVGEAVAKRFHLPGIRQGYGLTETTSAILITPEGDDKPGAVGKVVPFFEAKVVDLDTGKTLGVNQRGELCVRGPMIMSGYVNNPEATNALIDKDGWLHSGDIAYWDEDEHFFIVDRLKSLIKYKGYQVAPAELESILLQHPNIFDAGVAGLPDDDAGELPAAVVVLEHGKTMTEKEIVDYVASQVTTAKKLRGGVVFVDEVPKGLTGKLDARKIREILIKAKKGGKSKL
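Purified P. pyralis luciferase (10nM final) with 10uM D-luciferin and 10uM ATP (Km levels) in 50mM Tris acetate pH 7.5, 10mM Mg acetate, 0.01% Tween-20, 0.05% BSA; qHTS 6-point titration, ~60 µM downward; luminescence read.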
NPC1 prom act = activators of NPC1 promoter | Huh7 NPC1 promoter luciferase reporter, 24 h | actives 2.4% (n = 320,000) | Potency, µM (highest dose often 9.22 µM), for inactives: top-dose activation, most hits filed as activators; also: % of control where 0% means no effect; nearly all actives have a fitted effect of over 60% in size
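NPC1 promoter–luciferase Huh7 cells; 24 h compound; luminescence.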
SMN2 splice up = increases expression of the SMN2 splice variant; HEK293 SMN2-luciferase splicing reporter, luminescence, 30-36 h; Potency, µM (top dose mostly 46.1 µM), without a hit: top-dose activity change, positive = activation, usual class: activators; actives 2.8% (n = 210,000); AID 1458; also: % of control where 0% means no effect; nearly all actives have a fitted effect of over 55% in size
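qHTS luciferase splicing reporter: luminescence rises when SMN2 exon 7 is included in transfected HEK293 cells. Compound exposure lasted 30-36 h at 37C, with 4.5 mM final sodium butyrate as control, followed by a ONE-Glo read.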
Rab9 promoter act = Rab9 promoter activation | Huh7 Rab9 promoter-luciferase reporter, luminescence, 24 h | Potency, µM (top dose mostly 9.22 µM), without a hit: at the top dose activation, negative = inhibition, usual class: activators | actives 2.8% (n = 320,000); also: % of control where 0% means no effect; nearly all actives have a fitted effect of over 60% in size
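Luminescence read-out: Huh7 cells stably expressing Rab9-luciferase, treated 24 h with compound at 37 °C, then lysed with luciferase reagent for 10 min at ambient before reading.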
ELG1 genotoxic = genotoxicity induction in ELG1-luciferase HEK293T cells; AID 504466; HEK293T ELG1-luciferase reporter, luminescence, 16 h; Potency, µM (titrated, usually from 46 µM), inactives show at the highest dose activity change, positive = activation, most hits filed as activators; actives 1.3% (n = 330,000); also: % of control where 0% means no effect; nearly all actives have a fitted effect of over 60% in size
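HEK293T cells expressing luciferase-tagged ELG1 were treated with compound or DMSO for 16 hr at 37°C. Luciferase activity was then read after 30 min with ONE-Glo at room temperature; rising signal flags genetic stress.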
Starred values were filed as active, the others as inactive; ? = inconclusive; nt = not tested or not shown; [ ] = dose if it differs, or a comment. Unless noted, calls follow the shape of the dose curve; as a rule, active = well fitted curve in the direction sought with a large enough effect; inconclusive = small, poorly fitted or top-dose-only effect, or another doubt; inactive = no such curve, though single readings can be large; an effect the other way counts as inactive or inconclusive. Potency is read from the fitted curve at half-maximal effect.

SMILES | uPA generation | FLuc counter | NPC1 prom act | SMN2 splice up | Rab9 promoter act | ELG1 genotoxic
CCn1c(SCC(=O)c2ccccc2)nnc1-c1cnccn1 | -2.1% | 21.3µM* | ? | ? | ? | 16.4µM*
Cc1cc(C(=O)NN=C2CCCC2)c2ccccc2n1 | -7.8% | 0.0% | 5.2% | nt | 10.6% | -2.3%
C=CCOC(=O)N[C@@H](c1ccc(Br)cc1)C(C(C)=O)C(C)=O | nt | nt | nt | 8.0% | nt | nt
COc1ccc(/C=C/C(=O)Nc2ccccc2C(=O)O)cc1 | -13.9% | 0.426µM* | 0.447µM* | 3.98µM* | 3.16µM* | ?
COc1ccc(C(=O)Nc2ccc3nc(SCc4ccc(C)cc4)sc3c2)cc1 | nt | -1.5% | nt | nt | nt | nt
Cc1ccc2c(CC(=O)N(Cc3cccc(Cl)c3)C3CCS(=O)(=O)C3)coc2c1 (stereo not given) | nt | -17.3% | nt | 8.3% | nt | nt
Cc1ccc(NC(=O)C2=C(O)c3ccccc3N(C)S2(=O)=O)cc1 | -2.6% | 15.1µM* | 0.4% | 17.0% | 2.7% | -0.2%
Nc1nc2ccccc2n1/N=C/c1ccc(Br)cc1 | 5.3% | ? | ? | 35.5µM* | ? | 16.4µM*
O=C(Nc1nc(-c2ccccn2)cs1)c1ccc(Br)s1 | nt | 19µM* | -3.0% | -95.7% | -3.4% | ?
CC1CN/C(=C\C(=O)c2ccccc2)C(=O)N1 (stereo not given) | -7.3% | 12µM* | 2.82µM* | 10µM* | 3.98µM* | ?
c1ccc(SCc2nc3ccccc3s2)nc1 | -6.1% | 4.78µM* | 3.55µM* | nt | 1.26µM* | ?
Cc1ccc(C(=O)NC2=NCCS2)cc1 | nt | 10.7µM* | 2.82µM* | nt | 3.55µM* | ?
O=C(COc1ccc(Br)cc1Br)NC1CCS(=O)(=O)C1 (stereo not given) | 0.8% | -2.8% | -2.8% | nt | 1.6% | 17.3%
O=C(/C=C/c1ccccc1Cl)Nc1ccccc1 | -7.1% | 0.757µM* | ? | nt | 0.447µM* | ?
CCS(=O)(=O)n1nc(-c2ccco2)nc1NCc1ccc(C(C)C)cc1 | nt | -2.7% | nt | nt | nt | nt
COC(=O)C1=C(C)NC(C)=C(C(=O)OC)C1/C=C/c1ccccc1 | -10.2% | 1.0% | -1.7% | 26.3% | -1.0% | 16.4µM*
Cc1ccc2c(c1)sc(=NC(=O)C1CC1)n2C | -26.8% | 8.49µM* | 2.51µM* | nt | 3.55µM* | ?
COCC(=O)C(C(=O)OC)[C@H](CCc1ccccc1)NC(=O)OC (stereo not given in full) | nt | nt | nt | 0.9% | nt | nt
COc1ccc(-c2cn3cc(Cl)ccc3n2)cc1OC | 0.0% | 7.57µM* | 16.2% | 11.2µM* | ? | ?
NC(=O)c1ccc[n+]([C@@H]2OC(COP(=O)([O-])OP(=O)(O)OCC3OC(n4cnc5c(N)ncnc54)C(OP(=O)(O)O)C3O)C(O)C2O)c1 (stereo not given in full) | nt | nt | nt | -13.2% | nt | nt
Cn1nnnc1SCc1ccc(C(=O)Nc2ccccc2F)cc1 | -2.9% | ? | ? | 2.5% | ? | ?
Cc1ccc(CNC(=O)C2CCC(CNS(=O)(=O)c3ccc(C)cc3)CC2)cc1 (stereo not given) | nt | 3.6% | nt | nt | nt | nt
COc1ccccc1NC(=O)Nc1nc(CC(=O)Nc2cccc(F)c2)cs1 | 3.6% | 16.9µM* | -5.7% | nt | 7.5% | -9.0%
COc1ccc2c(c1OC)C(=O)OC2Nc1nc(-c2cc3ccccc3oc2=O)cs1 (stereo not given) | -4.6% | 8.49µM* | 0.891µM* | 2.24µM* | 0.447µM* | ?
Cc1sc2ncn(CC(=O)N3CCN(c4ccc(Cl)cc4)CC3)c(=O)c2c1S(=O)(=O)N1CCN(c2ncccn2)CC1 | nt | -2.3% | nt | 7.6% | nt | nt
CNc1ccccc(-c2ccc3cc4c(cc3n2)OCO4)c1=O | 3.1% | 3.38µM* | ? | nt | ? | ?
O=C(CN1CCOCC1)NCCNC(=O)CN1CCOCC1 | 1.4% | -1.0% | -2.4% | 12.6µM* | -1.8% | -1.4%
O=C(CSCc1ccccc1Cl)Nc1ccc2c(c1)OCCO2 | -3.4% | 6.75µM* | 1.78µM* | 45.1% | 1.58µM* | ?
CC(=O)c1cccc(NC(=O)c2ccc(Cl)c(S(=O)(=O)N3CCOCC3)c2)c1 | nt | 0.7% | nt | 2.5% | nt | nt
